# Laboratory results taken from PubChem BioAssay.
# Active and inactive are the calls of the source.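 The calls were made as follows, unless noted: active = luciferase signal above three times the same-plate solvent-only control wells; inactive = the rest.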
# Target: NAD(+) hydrolase SARM1 (Homo sapiens) (UniProt Q6SZW1)
# Test: blocking NAD cleavage by SARM1 SAM-TIR – cell lysate, NAD-Glo luminescence (AID 1508614;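 active = compound whose remaining NAD level is above about 45 nM, limit read from the data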;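 also: higher remaining NAD means stronger inhibition of SARM1 NADase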)
# Details: SAM-TIR HEK293T lysate NADase, at 1 µM, stronger effect = higher value
# Chain of NAD(+) hydrolase SARM1 (Homo sapiens) (Q6SZW1 whole entry, looked up): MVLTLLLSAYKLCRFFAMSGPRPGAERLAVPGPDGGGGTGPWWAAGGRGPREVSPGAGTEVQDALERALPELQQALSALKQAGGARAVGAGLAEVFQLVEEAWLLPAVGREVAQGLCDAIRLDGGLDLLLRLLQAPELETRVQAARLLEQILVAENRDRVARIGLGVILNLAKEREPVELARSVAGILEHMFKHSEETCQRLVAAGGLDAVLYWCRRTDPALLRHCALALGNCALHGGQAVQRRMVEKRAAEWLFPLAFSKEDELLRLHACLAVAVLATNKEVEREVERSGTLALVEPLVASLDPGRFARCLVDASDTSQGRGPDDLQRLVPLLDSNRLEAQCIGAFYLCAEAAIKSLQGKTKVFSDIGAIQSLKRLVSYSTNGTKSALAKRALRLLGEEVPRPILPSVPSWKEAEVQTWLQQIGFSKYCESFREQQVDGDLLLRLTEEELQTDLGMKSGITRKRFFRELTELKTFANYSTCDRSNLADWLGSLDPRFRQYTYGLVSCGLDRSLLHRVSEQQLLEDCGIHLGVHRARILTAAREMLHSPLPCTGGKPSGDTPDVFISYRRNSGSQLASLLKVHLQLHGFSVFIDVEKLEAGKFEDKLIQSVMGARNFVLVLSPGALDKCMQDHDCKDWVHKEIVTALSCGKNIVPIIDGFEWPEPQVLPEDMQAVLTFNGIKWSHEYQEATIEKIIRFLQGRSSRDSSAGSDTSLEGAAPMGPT
row,SMILES,remaining NAD
1,OCC(S)CS (stereo unspecified),10 nM (inactive)
2,CNC(C)[C@@H]1CC[C@@H](N)[C@@H](OC2[C@@H](N)C[C@@H](N)[C@H](OC3OC[C@](C)(O)[C@H](NC)[C@H]3O)[C@H]2O)O1 (stereo partly specified),10 nM (inactive)
3,Nc1ccc(C(=O)O)c(O)c1 (tested in a mixture with another compound),10 nM (inactive)

# Target: Mitogen-activated protein kinase 7 (Homo sapiens) (UniProt Q13164)
# Sequence (Q13164 whole entry, looked up, the tested form may be a part): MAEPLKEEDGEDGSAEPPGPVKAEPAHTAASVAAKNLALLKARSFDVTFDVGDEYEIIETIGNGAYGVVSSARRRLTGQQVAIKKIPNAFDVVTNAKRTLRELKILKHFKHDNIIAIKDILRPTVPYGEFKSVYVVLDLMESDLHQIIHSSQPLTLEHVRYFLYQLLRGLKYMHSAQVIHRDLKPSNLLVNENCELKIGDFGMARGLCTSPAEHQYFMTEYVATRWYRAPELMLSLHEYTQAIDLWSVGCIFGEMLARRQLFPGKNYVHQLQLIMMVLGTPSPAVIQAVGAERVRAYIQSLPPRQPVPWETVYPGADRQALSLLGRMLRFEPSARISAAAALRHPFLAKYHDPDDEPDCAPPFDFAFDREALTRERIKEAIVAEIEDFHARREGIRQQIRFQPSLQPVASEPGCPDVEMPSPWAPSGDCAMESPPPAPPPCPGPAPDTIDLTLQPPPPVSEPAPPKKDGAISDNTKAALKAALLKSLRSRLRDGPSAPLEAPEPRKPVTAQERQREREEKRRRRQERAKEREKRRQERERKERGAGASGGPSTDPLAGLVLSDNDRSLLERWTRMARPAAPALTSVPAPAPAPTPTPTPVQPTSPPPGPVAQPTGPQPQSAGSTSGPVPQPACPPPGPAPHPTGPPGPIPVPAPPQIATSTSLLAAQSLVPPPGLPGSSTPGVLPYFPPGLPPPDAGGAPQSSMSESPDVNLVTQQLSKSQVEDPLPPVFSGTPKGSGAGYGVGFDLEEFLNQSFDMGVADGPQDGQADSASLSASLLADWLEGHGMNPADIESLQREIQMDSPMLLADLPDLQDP
# Test: Gal4-ERK5 driven luciferase induction – cell-based, HTS, primary screen (AID 1508626);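 also: luciferase driven by Gal4-ERK5 fusion binding five Gal4 sites before minimal TATA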
# Details: HeLa Gal4-ERK5 transactivation, 18 h, at 5 µM, stronger effect = higher value
row,SMILES,luciferase signal
1,OCC(S)CS (stereo unspecified),92 AU (inactive)
2,CC(=O)O[C@@H]1CC2C(C)(C)C(=O)C3OC3[C@]2(C)C2CC[C@@]3(C)[C@H](c4ccoc4)OC(=O)C4OC43[C@@]21C (stereo partly specified),4 AU (inactive)
3,CC(=O)OC/C=C(\C)CC/C=C(\C)CC/C=C(\C)CC/C=C(\C)CC/C=C(\C)CC/C=C(\C)CC/C=C(\C)CC/C=C(\C)CCC=C(C)C,84 AU (inactive)
4,O=S(=O)(O)c1cc(N=C=S)ccc1/C=C/c1ccc(N=C=S)cc1S(=O)(=O)O,52 AU (inactive)
5,COc1ccc(-c2cc(=O)c3c(O)c(OC)c(OC)c(OC)c3o2)cc1OC,112 AU (inactive)
6,CC(=O)O[C@H]1C[C@@H](OC(C)=O)C(C)(C)C2C[C@@H](O)[C@]3(C)C(CC[C@@]4(C)[C@H](c5ccoc5)OC(=O)[C@H]5O[C@]543)[C@]21C (stereo partly specified),28 AU (inactive)
7,CC1=CC(=O)C2C(C)(C)CCC[C@]2(C)[C@@]1(O)CCc1ccoc1 (stereo partly specified),128 AU (inactive)
8,CCCCCCCCCCCCCCCC(=O)OCC(O)CO (stereo unspecified),72 AU (inactive)
9,Cc1c(S(=O)(=O)O)oc2c1C(=O)C(=O)c1c-2ccc2c1CCCC2(C)C,48 AU (inactive)
10,CC(=O)O[C@H]1CC[C@@]2(C)C(C[C@@H](OC(C)=O)[C@]3(C)C2CC[C@@]2(C)[C@H](c4ccoc4)OC(=O)[C@H]4O[C@]423)C1(C)C (stereo partly specified),60 AU (inactive)
11,CC1(C)C(=O)[C@@H]2C[C@@]3(O)C4=CC(=O)O[C@@H](c5ccoc5)[C@]4(C)CCC3C(C)(C2=O)[C@H]1CC(=O)O (stereo partly specified),20 AU (inactive)
12,CC(=O)O[C@H]1CC[C@@]2(C)C(C[C@@H](OC(C)=O)[C@@]3(C)C4=CC(=O)O[C@@H](c5ccoc5)[C@]4(C)CCC23)C1(C)C (stereo partly specified),28 AU (inactive)
13,O=C(O)/C=C/C=C/c1ccccc1,64 AU (inactive)
14,CNC(C)[C@@H]1CC[C@@H](N)[C@@H](OC2[C@@H](N)C[C@@H](N)[C@H](OC3OC[C@](C)(O)[C@H](NC)[C@H]3O)[C@H]2O)O1 (stereo partly specified),28 AU (inactive)
15,O=C(O)c1cc(=O)c(O)c2c(O)c(O)c(O)cc2c1,100 AU (inactive)
16,OC[C@H]1O[C@@H](O[C@H]2[C@H](O)[C@@H](O)[C@@H](O)O[C@@H]2CO)[C@H](O)[C@@H](O)[C@@H]1O,32 AU (inactive)
17,S=c1ccss1,52 AU (inactive)

row,SMILES,luciferase signal
1,COc1cc2oc3cc(OC)c(OC)c(CC=C(C)C)c3c(=O)c2c(OC)c1CC=C(C)C,164 AU (inactive)
2,CC(=O)Oc1cc(C)c2c(c1C(OC(C)=O)OC(C)=O)Oc1c(c(C)c(OC(C)=O)c3c1C(OC(C)=O)OC3=O)OC2=O (stereo unspecified),124 AU (inactive)
3,CC(=O)OCC(=O)[C@@]1(O)CCC2C3CCC4=CC(=O)C=C[C@]4(C)[C@@]3(F)[C@@H](O)C[C@@]21C (stereo partly specified),76 AU (inactive)
4,CC(=O)OCC(OC(C)=O)C(OC(C)=O)C(OC(C)=O)C(OC(C)=O)C(COC(C)=O)OC(C)=O (stereo unspecified),80 AU (inactive)
5,COc1ccc([C@H]2COc3c(ccc(O)c3OC)C2)c(OC)c1O,60 AU (inactive)
6,O=C1C=CC(=O)c2c(O)c(Cl)c(Cl)c(O)c21,12 AU (inactive)
7,O=c1cccc2ccc(O)c(O)c2c1O,44 AU (inactive)
8,O=C(O)c1ccc2c(c1)OCO2,48 AU (inactive)
9,COc1ccc(-c2oc3cc(OC)c(OC)c(OC)c3c(=O)c2OC)cc1,72 AU (inactive)
10,COc1ccc(-c2coc3cc(O)ccc3c2=O)c(OC)c1,60 AU (inactive)
11,O=c1cc(-c2ccc(O)cc2)oc2cc(O)ccc12,180 AU (active)
12,C=CC(C1=CC(=O)C=CC1=O)c1ccccc1 (stereo unspecified),64 AU (inactive)
13,O=C(NC1CCCCC1)NC1CCCCC1,60 AU (inactive)
14,COc1cc(O)c(C(=O)/C=C/c2ccc(OC)c(O)c2)c(OC)c1,84 AU (inactive)
15,O=c1cc(-c2ccccc2)oc2cccc(O)c12,104 AU (inactive)
16,CC(=O)Oc1cc(OC(C)=O)c2c(c1)O[C@H](c1ccc(OC(C)=O)c(OC(C)=O)c1)[C@@H](OC(C)=O)C2,16 AU (inactive)
